{"source": "PubChem BioAssay (NCATS)", "note": "Inconclusive results are not listed. Active and inactive are the calls of the source. Calls come from the whole dose curve; as a rule, active = well fitted inhibition curve with a large enough effect; inconclusive = small, poorly fitted or top-dose-only effect; inactive = flat fitted curve, though single readings scatter. % is set by controls: 0 for no effect and ±100 for the full control effect; potency is the fitted concentration of half-maximal effect."}
{"molecular_target": "Dual specificity protein kinase CLK4 (Homo sapiens) (UniProt Q9HAZ1)", "sequence (Q9HAZ1 whole entry, looked up)": "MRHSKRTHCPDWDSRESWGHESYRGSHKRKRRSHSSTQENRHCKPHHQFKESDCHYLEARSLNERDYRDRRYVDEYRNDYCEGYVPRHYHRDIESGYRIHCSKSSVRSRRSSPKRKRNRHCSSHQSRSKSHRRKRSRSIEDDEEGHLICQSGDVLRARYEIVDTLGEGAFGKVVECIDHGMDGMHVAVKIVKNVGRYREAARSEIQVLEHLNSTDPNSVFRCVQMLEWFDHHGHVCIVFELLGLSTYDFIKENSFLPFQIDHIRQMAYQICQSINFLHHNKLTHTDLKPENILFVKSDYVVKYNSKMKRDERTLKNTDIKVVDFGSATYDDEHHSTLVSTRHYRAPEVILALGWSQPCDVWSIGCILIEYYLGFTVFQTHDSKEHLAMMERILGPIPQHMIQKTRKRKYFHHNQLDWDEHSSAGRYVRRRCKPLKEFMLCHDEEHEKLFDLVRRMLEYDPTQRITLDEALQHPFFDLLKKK", "assay": "qHTS Assay for Inhibitors of CDC-like Kinase 4 (ADP-FP Assay) (AID 1795); note: nearly all actives have a fitted effect of over 60% in size;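 for activity change, negative = inhibition: recombinant human CLK4 phosphorylating RS repeat peptide at 1 µM ATP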", "conditions": "Transcreener ADP fluorescence polarization; series mostly up to 50 µM; activity change, negative = inhibition: at the top concentration", "description": "NIH Molecular Libraries Probe Production Centers Network [MLPCN] NIH Chemical Genomics Center [NCGC] MLPCN Grant: 1R03MH084827-01 Assay Submitter (PI): Tom Misteli NCGC Assay Overview: Clk4 (Invitrogen cat # PV3839) was assayed using ATP and the RS repeat peptide (AnaSpec cat # 61722) as substrates using Transcreener (trade mark), a competitive fluorescence polarization (FP) assay. For the present assay, we used the Orange TranscreenerTM ADP2 (BellBrooks Labs, Madison, Wis) detection system to monitor ADP production in the kinase reaction. […] This allows the ADP tracer to freely rotate leading to a decrease in the observed FP value. The amount of ADP produced can then be calculated using a calibration curve. The positive control for the assay was TG003 (Sigma-Aldrich, cat # 300801-52-9) which is a Clk4 inhibitor [2].\nNCGC Assay Protocol Summary: Two uL/well of substrate-buffer solution (100 uM RS peptide, 1 uM ATP, 25 mM Tris pH7.5, 10 mM MgCl2, 0.5 mM EGTA, 2.5 mM DTT, 0.01% Triton X-100 final concentration) was dispensed into 1,536-well assay plates (Greiner, solid black medium-binding plates) with Aurora Discovery BioRAPTR Flying Reagent Dispenser (FRD; Beckton-Dickenson). Using a Kalypsys pin tool equipped with a 1,536-pin tool, 23 nL of compound solution was transferred to the assay plate. Two uL/well Clk4-buffer solution (6.25 nM Clk4, 25 mM Tris pH 7.5, 10 mM MgCl2, 0.5 mM EGTA, 2.5 mM DTT, 0.01% Triton X-100, final concentration) was then added using the FRD yielding a total kinase reaction volume of 4 uL/ well. Then 4 uL/well of detection mixture (4 nM orange fluorescent tracer, 1 ug/mL ADP antibody, final concentration) was then added after an hour and the polarization signal was measured using the EnVision plate reader (PerkinElmer, Waltham, MA) after 30 min of room temperature incubation using the following filters and program settings: BODIPY TMR FP dual Enh mirror (barcode 682); BODIPY-TMR 531 (barcode 105) excitation; BODIPY-TMR FP P/S polarized 595 nm filters (barcodes 210 and 211, respectively); 100% light; 150 flashes; 1.35 G-factor; Detector gains were 685 for the 1st detector; 630 for the 2nd detector."}
{"smiles": "COCCn1c(=O)c(C)nc2cnc(OC)nc21", "activity change, negative = inhibition": "11.3% (inactive)"}
{"smiles": "CS(=O)(=O)Nc1cccc(-c2cncnc2NCc2ccccc2)c1", "activity change, negative = inhibition": "-6.46% (inactive)"}
{"smiles": "Cc1noc(C)c1-c1nccc(Nc2ccc(F)cc2)n1", "activity change, negative = inhibition": "-8.93% (inactive)"}
{"smiles": "CC(=O)NCCNc1ncnc2ccc(-c3ccccc3C(F)(F)F)cc12", "activity change, negative = inhibition": "-22.2% (inactive)"}
{"smiles": "Cc1ccccc1-c1ccc2ncnc(NCc3cccnc3)c2c1", "Potency": "11.2 µM (active)"}
{"smiles": "O=c1c(-c2ccccc2)nc2cncnc2n1-c1ccccc1", "activity change, negative = inhibition": "-1.61% (inactive)"}
{"smiles": "COc1ccc(Oc2ncc3nc(-c4cn(C)c5ccccc45)c(=O)n(C)c3n2)cc1", "activity change, negative = inhibition": "8.73% (inactive)"}
{"smiles": "c1cncc(-c2cc(-n3ccnc3)ncn2)c1", "Potency": "0.501 µM (active)"}
{"smiles": "COc1cccc(Cn2c(=O)c(-c3cccs3)nc3cncnc32)c1", "activity change, negative = inhibition": "4.44% (inactive)"}
{"smiles": "CN(Cc1ccco1)c1ncncc1-c1ccc2c(c1)OCO2", "activity change, negative = inhibition": "-1.68% (inactive)"}
{"smiles": "COCCn1c(=O)c(-c2cc(F)cc(F)c2)nc2cnc(N(C)C)nc21", "activity change, negative = inhibition": "4.36% (inactive)"}
{"smiles": "Cc1cccc(CNc2ccnc(-c3ccccc3Cl)n2)c1", "activity change, negative = inhibition": "-3.91% (inactive)"}
{"smiles": "CN1CCN(c2ncc3nc(-c4cccc(C#N)c4)c(=O)n(CCC#N)c3n2)CC1", "activity change, negative = inhibition": "2.22% (inactive)"}
{"smiles": "CN(C)C(=O)c1ccc(-c2cncnc2N(C)Cc2ccco2)cc1", "activity change, negative = inhibition": "5.44% (inactive)"}
{"smiles": "Cc1ccccc1-c1cc(N2CCNCC2)ncn1", "activity change, negative = inhibition": "5.21% (inactive)"}
{"smiles": "CCNc1ncc2nc(CCc3ccccc3)c(=O)n(C[C@H]3CCCO3)c2n1", "activity change, negative = inhibition": "9.95% (inactive)"}
{"smiles": "CCNc1ncc2nc(C)c(=O)n(C[C@H]3CCCO3)c2n1", "activity change, negative = inhibition": "-0.919% (inactive)"}
{"smiles": "COCCNc1ncnc2ccc(-c3c(C)noc3C)cc12", "Potency": "1.41 µM (active)"}
{"smiles": "COc1cccc(Nc2ncc3nc(-c4cccs4)c(=O)n(-c4ccccc4)c3n2)c1", "activity change, negative = inhibition": "-12.4% (inactive)"}
{"smiles": "CCNc1ncc2nc(-c3ccc(Cl)cc3)c(=O)n(Cc3cccs3)c2n1", "activity change, negative = inhibition": "5.34% (inactive)"}
{"smiles": "COCCn1c(=O)c(-c2ccc(OC)cc2)nc2cnc(N3CCN(C)CC3)nc21", "activity change, negative = inhibition": "11.8% (inactive)"}
{"smiles": "COc1ccccc1-c1cc(Nc2ccc(F)cc2)ncn1", "activity change, negative = inhibition": "-23.8% (inactive)"}
{"smiles": "COCCn1c(=O)c(-c2cccs2)nc2cnc(N3CCOCC3)nc21", "activity change, negative = inhibition": "8.05% (inactive)"}
{"smiles": "CN(C)C(=O)c1ccc(-c2nccc(Nc3ccc(F)cc3)n2)cc1", "activity change, negative = inhibition": "-8.12% (inactive)"}
{"smiles": "COc1cccc(Cn2c(=O)c(-c3cccs3)nc3cnc(OCc4ccccc4)nc32)c1", "activity change, negative = inhibition": "4.75% (inactive)"}
{"smiles": "COc1cccc(Cn2c(=O)c(-c3ccc(F)cc3)nc3cnc(N4CCOCC4)nc32)c1", "activity change, negative = inhibition": "7.43% (inactive)"}
{"smiles": "c1cncc(-c2nc(NCc3cccs3)c3ccccc3n2)c1", "Potency": "2 µM (active)"}
{"smiles": "c1csc(CNc2nc(-c3ccoc3)nc3ccccc23)c1", "Potency": "11.2 µM (active)"}
{"smiles": "CN1CCN(c2ncncc2-c2cccnc2)CC1", "activity change, negative = inhibition": "13.6% (inactive)"}
{"smiles": "CCNc1ncc2nc(-c3cn(C)c4ccccc34)c(=O)n(Cc3ccc(F)cc3)c2n1", "activity change, negative = inhibition": "7.58% (inactive)"}
{"smiles": "CCNc1ncc2nc(-c3cc(F)cc(F)c3)c(=O)n(C3CC3)c2n1", "activity change, negative = inhibition": "0.613% (inactive)"}
{"smiles": "Cc1noc(C)c1-c1nccc(NC2CC2)n1", "activity change, negative = inhibition": "-17.5% (inactive)"}
{"smiles": "N#CCCn1c(=O)c(-c2cc(F)cc(F)c2)nc2cnc(Oc3ccccc3)nc21", "activity change, negative = inhibition": "3.67% (inactive)"}
{"smiles": "COc1ncc2nc(C)c(=O)n(CCc3ccccc3)c2n1", "activity change, negative = inhibition": "2.68% (inactive)"}
{"smiles": "Cn1c(=O)c(-c2ccc(F)cc2)nc2cnc(OCc3ccccc3)nc21", "activity change, negative = inhibition": "3.37% (inactive)"}
{"smiles": "Cc1noc(C)c1-c1ccc2ncnc(Nc3ccccc3)c2c1", "Potency": "10 µM (active)"}
{"smiles": "COc1ncc2nc(-c3ccc(F)cc3)c(=O)n(Cc3cccs3)c2n1", "activity change, negative = inhibition": "5.82% (inactive)"}
{"smiles": "Cc1noc(C)c1-c1nc(Nc2ccccc2)c2ccccc2n1", "activity change, negative = inhibition": "-10% (inactive)"}
{"smiles": "COc1ccc(Oc2ncc3nc(-c4cccc(C#N)c4)c(=O)n(C)c3n2)cc1", "activity change, negative = inhibition": "6.86% (inactive)"}
{"smiles": "CN(C)C(=O)c1ccc(-c2cncnc2NCc2cccnc2)cc1", "activity change, negative = inhibition": "6.14% (inactive)"}
